PubChem BioAssay (NCI)
“And” between values parts separate entries of the source, which are not always exact repeats. Equal entries are not always repeated. This is part of a sample that, as a whole, favours compounds with a hit. Of some 83,000 tested, about 20% had one in any assay.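 Compound tested at a single concentration for 48 hours in 96-well plates; a percent growth value below 10 was scored as active.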 Unmarked numbers belong to inactive results. The source made the active and inactive calls.

Tested on: HL-60(TB) leukemia
Assay: NCI-60 one-dose screen, 48 h (100 = growth as untreated, 0 = no growth, -100 = all killed)
Details: 10 µM unless noted

SMILES	growth
CCCSc1nnc(-c2sc3nc4ccccc4n3c2C)o1	94%
CN(C)c1ccnc(CNCCSC2(c3ccc(C(F)(F)F)cc3)c3ccccc3C=Cc3ccccc32)c1	-34.1% (active)
O=C(Cc1c(-c2cccc([N+](=O)[O-])c2)n(-c2ncnc3c2c(-c2ccccc2)c(-c2ccccc2)n3Cc2ccccc2)[nH]c1=O)c1ccc(Cl)c(Cl)c1	11.6%
COC(=O)CC1CC1C1Cc2c(nc(N(C)S(C)(=O)=O)nc2C(C)C)-c2ccc(F)cc21 (configuration not stated)	58.7%
Cn1cc(NC(=O)c2cc(NC(=O)c3ccc(C#Cc4ccccc4)cc3)cn2C)cc1C(=O)NCCCN1CCOCC1	-67% (active)
COc1ccc(C2=NN(c3ccccc3)C(c3ccc(OC)c(OCc4ccccc4)c3)C2)cc1OC (configuration not stated)	100%
CS(=O)(=O)c1ccc(-n2nc(C(=O)NCc3ccccc3)cc2-c2ccc(Cl)cc2)cc1	83%
CC(=O)Nc1cccc(-n2c(COc3ccc(Br)cc3)nc3ccccc32)c1	113% and 103%
COc1ccc2nc(Cl)c(-c3cc(-c4ccccc4)nc(=S)[nH]3)cc2c1	19.6%
CN(C)c1nc(NCCNS(=O)(=O)c2ccc(C(=O)/C=C/c3ccccc3)cc2)nc(Nc2ccc(F)cc2)n1	14%
CN(C)c1nc(NCCNS(=O)(=O)c2ccc(C(=O)/C=C/c3ccc(Cl)cc3)cc2)nc(N2CCOCC2)n1	16.8%
Cn1cc(-c2cc(N)n3nc(-c4c[nH]c5ccccc45)cc3n2)c2cc(Br)cnc21	-66.7% (active)
